Hit rate of the full screen: of about 340,000 compounds, about 8,500 (2.5%) were called active.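 The calls were made as follows: active = melting temperature shift of at least 10% of the positive control shift, at one fixed dose; inactive = the rest.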 The entries come from a sample that favours actives as a whole.

In this experiment the test system is Glutamate receptor ionotropic, NMDA 3A (GRIN3A) ligand-binding domain. The experiment can be described thus: binders of NR3A ligand-binding domain, primary screen, biophysical, differential scanning fluorimetry, uHTS (AID 1259313). The conditions noted are these: NR3A LBD differential scanning fluorimetry, at 25 µM, hits give high values, 0% = protein alone, 100% = glycine-bound protein.
With `O=C1N=C(N2CCc3ccccc3C2)S/C1=C\c1ccc(O)cc1`, the Tm shift relative to glycine control was -10.4% (inactive).

In the case of `COc1ccc(Br)cc1/C=N/Nc1ccc(S(=O)(=O)Nc2ccccc2C(=O)O)cc1[N+](=O)[O-]`, the Tm shift relative to glycine control was 503% (active). Take `Cc1ccc(COc2ccc(C(=O)NN)cc2)cc1`: the Tm shift relative to glycine control is -4.77% (inactive).

`Cc1ccc(NC(=O)c2cnc(SCC(=O)NCC3CCCO3)n(C)c2=O)cc1` (configuration not stated): the Tm shift relative to glycine control was -0.94% (inactive). In the case of `Nc1nc(C23CC4CC(CC(C4)C2)C3)cs1`, the Tm shift relative to glycine control was -1.42% (inactive).

As to `CC(=O)NCc1ccc(-c2csc(NC(=O)CCCc3nc4ccccc4c(=O)[nH]3)n2)cc1`, the Tm shift relative to glycine control was -1.27% (inactive). For `Cc1noc(C)c1S(=O)(=O)NCCc1ccc(S(N)(=O)=O)cc1` the value was 5.94% (inactive); for `COc1cc(C(=O)NCC(=O)N2CC=C(c3ccccc3)CC2)cc(OC)c1OC`, 0.85% (inactive); for `CCCOc1ccc(NC(=O)CC2C(=O)N(C)C(=S)N2Cc2ccc3c(c2)OCO3)cc1` (configuration not stated), 23.2% (active). In the case of `O=C(/C=C(O)/C=C/c1ccc(O)cc1)/C=C/c1ccc(O)cc1`, the Tm shift relative to glycine control is 19% (active). For `COC(=O)c1ccc(COc2cc([N+](=O)[O-])cc3cccnc23)cc1` the value was -1.16% (inactive); for `CN(C)S(=O)(=O)c1ccc(NC(=O)COC(=O)c2n[nH]c3ccccc23)cc1`, -2.54% (inactive). For `COc1cc(CO)ccc1OCC(=O)Nc1cccc2ccccc12` the value was 1.02% (inactive); for `CN(C)c1ccc(C2Nc3ccccc3C(=O)N2NS(=O)(=O)c2ccccc2)cc1` (configuration not stated), 0.59% (inactive).

As to `O=C(CCN1C(=O)C2C3C=CC(C3)C2C1=O)Oc1ccc2ccccc2c1` (configuration not stated), the Tm shift relative to glycine control is -2.31% (inactive). Then `Cc1ccc(NC(=O)c2sc3nc(N)c(C#N)cc3c2N)cc1`, with 10.3% (active); and `NS(=O)(=O)c1ccc(NC(=O)COC(=O)CCc2c[nH]c3ccccc23)cc1`, with -3.19% (inactive).

Turning to `O=C(NN=Cc1ccc([N+](=O)[O-])cc1)C1CC1`, the Tm shift relative to glycine control was -0.92% (inactive). Consider `CC1(c2ccccc2)NC(=O)N(CC(=O)Nc2cc(Cl)ccc2N2CCOCC2)C1=O` (configuration not stated), for which the Tm shift relative to glycine control is 0.96% (inactive). With `Cc1cc(Cl)nc(NC(=O)Nc2cccc(Cl)c2)n1`, the Tm shift relative to glycine control is -1.44% (inactive). On to `COCc1[nH][nH]c(=O)c1C=Nc1ccc(F)cc1F`, for which the Tm shift relative to glycine control is -2.69% (inactive). As for `COc1cc([N+](=O)[O-])ccc1NC(=O)COC(=O)CCOc1ccc(C)cc1`, the Tm shift relative to glycine control is 2.57% (inactive). Then `CCOc1ccc2nc(NC(=O)c3cc([N+](=O)[O-])ccc3N3CCOCC3)sc2c1`, with 17% (active). Then `Cc1ccc(CNC(=O)c2cccc3c2C(=O)c2ccc(N4CCC(C)CC4)cc2S3(=O)=O)cc1`, with 0.32% (inactive); and `COc1ccc(C(=O)CC(=O)C(=O)Nc2cc([N+](=O)[O-])ccc2OC)cc1`, with 2.73% (inactive); and `CC1=NN(C(C)C)C(=O)C1`, with -0.17% (inactive).

For `COc1cccc(NC(C)=[N+](C)CCNS(=O)(=O)c2ccc(Cl)cc2)c1`, the Tm shift relative to glycine control was -3.14% (inactive). Then `COc1cc(NC(=O)c2ccc3c(c2)OCO3)ccc1NC(=O)c1cccs1`, with 26.8% (active). For the molecule `COc1ccc(S(=O)(=O)N2CCN(C(=O)N(C)C)C2C)cc1` (configuration not stated), the Tm shift relative to glycine control was -2.39% (inactive). `CCCOP(=O)(c1ccc(N(C)C)cc1)C(O)c1cc(OC)c(OC)c(OC)c1` (configuration not stated): the Tm shift relative to glycine control is 3.76% (inactive). As for `CCSc1nnc(SCC(=O)NNC(=O)c2ccccc2F)s1`, the Tm shift relative to glycine control is 0.44% (inactive). In the case of `CSCCC(NS(=O)(=O)c1ccc(C)cc1)C(=O)N(C)CC(=O)Nc1ccccc1Br` (configuration not stated), the Tm shift relative to glycine control was 0.34% (inactive). Regarding `CN(C)C=NC(=O)c1cccn1-c1ncc(C(F)(F)F)cc1Cl`, the Tm shift relative to glycine control is -1.59% (inactive).

Turning to `COc1ccc(NC(=O)/C(N=Nc2cccc(S(=O)(=O)Nc3ccc(SC(F)F)cc3)c2)=C(\C)O)cc1`, the Tm shift relative to glycine control is 28% (active). As to `O=C(NCc1ccccc1)c1ccc(S(=O)(=O)Nc2cccc(C(F)(F)F)c2)cc1`, the Tm shift relative to glycine control was 8.53% (inactive). Then `O=C(O)c1cc(S(=O)(=O)N(Cc2ccccc2)c2cccc(C(F)(F)F)c2)ccc1Cl`, with 2.79% (inactive).

As to `Nc1c(-c2ccc(F)cc2)cnn1C1CCS(=O)(=O)C1` (configuration not stated), the Tm shift relative to glycine control is -1.17% (inactive).

Turning to `N#Cc1ccc(C(c2nnnn2CCc2ccccc2)N2CCCCCC2)cc1` (configuration not stated), the Tm shift relative to glycine control was 1.53% (inactive). Turning to `O=C(CCNC(=O)c1ccc(Br)cc1)Nc1cccc(S(=O)(=O)N2CCCCC2)c1`, the Tm shift relative to glycine control was -8.95% (inactive). Then `O=C(Nc1ccc2c(c1)CCC2)c1ccc(Br)s1`, with 14.5% (active); and `COc1ccc(N2CCN(C(=O)c3ccccc3NC(=O)C3=C(C)OCCS3)CC2)cc1`, with -0.18% (inactive).

Regarding `Cc1c(Nc2nc3ccccc3nc2NS(=O)(=O)c2cccs2)c(=O)n(-c2ccccc2)n1C`, the Tm shift relative to glycine control was 0.52% (inactive). Consider `O=C(CSc1nnc(-c2ccncc2)o1)NCc1ccc(Cl)cc1`, for which the Tm shift relative to glycine control is 1.65% (inactive). In the case of `Cc1cc(C)c2nc(NC(=O)C3CCCO3)sc2c1` (configuration not stated), the Tm shift relative to glycine control was -0.2% (inactive).

As to `CC(=O)N(CN1C(=O)C2C3C=CC(C3)C2C1=O)c1cccc(Cl)c1` (configuration not stated), the Tm shift relative to glycine control is -2.44% (inactive).

Take `COc1ccccc1NC(=O)Nc1nc(CC(=O)Nc2ccccc2F)cs1`: the Tm shift relative to glycine control is 27.7% (active).

For the molecule `CC(=O)Nc1cccc(Nc2nc(-c3cccs3)nc3ccccc23)c1`, the Tm shift relative to glycine control was 1.63% (inactive). Then `O=C(Nc1ccccc1Cl)Nc1cccc2cccnc12`, with 39.4% (active). For the molecule `Cc1ccc(C(=O)NNC(=O)c2ccc3c(c2)OCCO3)cc1`, the Tm shift relative to glycine control is 1.65% (inactive). Regarding `COc1c(C)c2c(c(O)c1C/C=C(\C)CCC(=O)O)C(=O)OC2`, the Tm shift relative to glycine control was 0.8% (inactive).

Regarding `O=C(Nc1ccc(F)cc1)c1cc2c(s1)CCCC2`, the Tm shift relative to glycine control was 6.13% (inactive).

As for `O=C(NCCc1c[nH]c2ccc(Cl)cc12)c1ccc([N+](=O)[O-])cc1`, the Tm shift relative to glycine control is 17.5% (active). On to `OC(CNCc1ccc(Cl)c(Cl)c1)c1ccccc1` (configuration not stated), for which the Tm shift relative to glycine control was 2.04% (inactive). For `CN1CCC(=NNC(=O)c2ccc(N(Cc3ccc(Cl)cc3)S(C)(=O)=O)cc2)CC1`, the Tm shift relative to glycine control is -7.94% (inactive).

For the molecule `COCCOC(=O)C1=C(C)N=c2s/c(=C\c3cccs3)c(=O)n2C1c1cccs1` (configuration not stated), the Tm shift relative to glycine control is -1.71% (inactive). For `CC(C(=O)Nc1ccccc1-c1ccccc1)N1CCOCC1` (configuration not stated), the Tm shift relative to glycine control was -18.3% (inactive). For `O=C(Cn1cc(/C=N/NC(=O)c2cccc(C(F)(F)F)c2)c2ccccc21)Nc1ccc(F)cc1` the value was 15.8% (active).

For the origin of these results see PubChem BioAssay AID1259313 (Sanford-Burnham Center for Chemical Genomics, 2017).
